Inconclusive results are not listed. Calls of active or inactive are those of the source. The call rests on the fitted dose curve; in most records, active means well fitted curve in the direction sought with a large enough effect; inconclusive means small, poorly fitted or top-dose-only effect, or another doubt; inactive means no such curve, though single readings can be large; an effect the other way counts as inactive or inconclusive.
Biological target: Phospholipid hydroperoxide glutathione peroxidase GPX4 (Homo sapiens) (UniProt P36969)
Experiment: Primary qHTS Assay for Inhibitors of Recombinant Selenoprotein Glutathione Peroxidase 4 (GPX4) (AID 1845192); further: nearly all actives have a fitted effect of over 65% in size; on activity change, negative = inhibition: on the % scale 0 is the no-effect control and ±100 the full control effect
Conditions: recombinant GPX4, GR-coupled NADPH fluorescence, 15 min; series mostly up to 50 µM; activity change, negative = inhibition: at the top concentration
In short: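 NADPH consumption followed by fluorescence at 340/450 nm, t=0 and after 15 min at room temperature. Reaction started with cumene hydroperoxide (0.5 mM final) after 30 min compound–GPX4 preincubation; final 200 nM GPX4, 100 nM GR, 1 mM GSH, 0.5 mM NADPH.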

Chain of Phospholipid hydroperoxide glutathione peroxidase GPX4 (Homo sapiens) (P36969 whole entry, looked up): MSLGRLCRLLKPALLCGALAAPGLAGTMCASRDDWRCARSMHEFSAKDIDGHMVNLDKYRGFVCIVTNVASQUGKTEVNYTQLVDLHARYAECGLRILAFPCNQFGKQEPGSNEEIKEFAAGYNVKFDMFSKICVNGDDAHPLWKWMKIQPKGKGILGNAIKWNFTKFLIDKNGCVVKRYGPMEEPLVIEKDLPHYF

Structure (SMILES) | activity change, negative = inhibition | outcome
OC1C=C2C3CN(Cc4cc5c(cc43)OCO5)C2CC1O (configuration not stated) | -7.76% (inactive) | 
C=C1CC(=O)C2OC2(C)CC2OC(=O)C(=C)C2C(O)C1OC(=O)/C(C)=C\C (configuration not stated) | -10.7% [at 27.8 µM] (inactive) | 
CCOC(=O)c1cnn(-c2ccccc2)c1NC(=O)c1cc2nc(-c3ccco3)cc(C(F)(F)Cl)n2n1 | 0.598% (inactive) | 
Cc1nc(Nc2cnn(C3CCNCC3)c2)nc2c1N(C)C(=O)c1cc3ccccc3cc1N2C | -5.71% (inactive) | 
C/C=C(\C)C(=O)OC1C(C)C2(O)C(C=C(CO)CC3(O)C(=O)C(C)=CC32)C2C(C)(C)C12OC(C)=O (configuration not stated) | -18% [at 27.8 µM] (inactive) | 
C=C1C(=O)OC2C=C(C)CC/C=C(\CO)CC(O)C12 (configuration not stated) | 0.842% (inactive) | 
CN1CCN(C2=Nc3ccccc3Nc3ccc(OS(=O)(=O)C(F)(F)F)cc32)CC1 | -6.35% (inactive) | 
C=C(C)[C@@H]1CC=C(COC(=O)NC(=O)c2ncn3c(=O)n(C)nnc23)CC1 | 3.48% (inactive) | 
c1ccc(-c2cnn3cc(-c4ccc(OCCN5CCOCC5)cc4)cnc23)cc1 |  | inactive
CCC(C)/C=C(C)/C=C/C1=CC2=C(Cl)C(=O)C(C)(OC(C)=O)C(=O)C2(O)C(OC)O1 (configuration not stated) | -19.3% [at 27.8 µM] (inactive) | 
O=C(Nc1ccc(-c2ccc(Cl)c(Cl)c2)cc1)C1=C(O)c2ccccc2S(=O)(=O)N1 | -6.1% (inactive) | 
C[C@@H]1CC[C@@]23CC[C@]4(C)[C@@](C=CC5[C@@]6(C)CC[C@H](O)C(C)(C)C6CC[C@]54C)(OC2=O)C3[C@H]1C (some centres not stated) | -6.4% [at 27.8 µM] (inactive) | 
O=C(NCCN1CCN(c2cccc3ccc(O)cc23)CC1)c1ccc(F)cc1 | -17.9% (inactive) | 

Biological target: Luciferin 4-monooxygenase (Photinus pyralis) (UniProt P08659)
Experiment: Primary firefly luciferase (FLuc) qHTS assay for identification of artifact compounds. (AID 1845220); further: nearly all actives have a fitted effect of over 60% in size;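 on activity change, negative = inhibition: plate controls were DMSO vehicle for no effect and no enzyme for full effect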
Conditions: purified firefly luciferase, luminescence, 5 min; series mostly up to 54.1 µM; activity change, negative = inhibition: at the top concentration
In short: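 FLuc 10 nM; luciferin 10 uM; ATP 10 uM; Tris-acetate pH 7.6, Mg-acetate 10 mM; 15 min RT preincubation; 5 min reaction; luminescence.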

Structure (SMILES) | activity change, negative = inhibition | outcome
C=C1CC[C@@H](O)[C@]2(C)CC[C@H]3C(=C)C(=O)O[C@@H]3[C@@H]12 | -2.74% (inactive) | 
CC(C)c1cccc(C(C)C)c1NC(=O)Nc1ccc(Sc2ccc([N+](=O)[O-])cc2)cc1 | 2.06% (inactive) | 
OC1CCC(Nc2nc(-c3ccccc3)nc3[nH]ccc23)CC1 (configuration not stated) | 4.44% (inactive) | 
CC(/C=C/C(=O)NO)=C\[C@@H](C)C(=O)c1ccc(N(C)C)cc1 | 3.87% (inactive) | 
CC[C@H](C(=O)Nc1ccccc1N1CCCC1)c1ccccc1 |  | inactive
CCOc1ccc(CCNC(=O)c2cc3sc(Cl)cc3n2C)cc1OCC |  | inactive
C[C@@H](NC(=O)C(=O)c1c[nH]c2ccc([N+](=O)[O-])cc12)c1ccccc1 | -1.79% (inactive) | 
C#CCNCc1cc2cc(OCc3ccccc3)ccc2[nH]1 | -3.12% (inactive) | 
O=S(=O)(Nc1ccccc1N1CCCCC1)c1ccc(Cl)s1 |  | inactive
CC(C)(C)OC(=O)c1ncn2c1C(C)(C)Nc1ccccc1-2 | 2.85% (inactive) | 
C=CS(=O)(=O)NC1CCN(C(=O)CNc2cc(I)c(Cl)cc2OC)CC1 | 1.95% (inactive) | 
CCN(CC)C(=O)C(c1ccccc1)N1CCN(c2ccc(NC(=O)c3ccccc3-c3cccnc3)cc2F)CC1 (configuration not stated) |  | inactive
COc1cc2ncnc(Nc3ccc(F)c(Cl)c3)c2cc1O |  | inactive
COC(=O)C[C@H]1[C@]2(C)C3=C(C)[C@H](c4ccoc4)C[C@H]3O[C@@H]2[C@H](O)C2[C@](C)(C(=O)OC)C=CC(=O)[C@@]21C (some centres not stated) | 1.46% [at 25.7 µM] (inactive) | 
Cn1c(CO)c(-c2ccccc2)c2cc([N+](=O)[O-])ccc21 | -0.789% (inactive) | 
CC(C)=C[C@@H]1[C@H](CO[C@@H]2O[C@H](CO)[C@@H](O)[C@H](O)[C@H]2O)C1(C)C | 0.191% (inactive) | 
Cc1cc(C)c2c(c1)C(N(Cc1cc(C(F)(F)F)cc(C(F)(F)F)c1)c1nnn(C)n1)CCCN2CC1CCC(C(=O)O)CC1 (configuration not stated) | -0.445% (inactive) | 
CCOc1ccc(-n2c(C(C)N(Cc3cccnc3)C(=O)Cc3ccc(F)c(C(F)(F)F)c3)nc3ncccc3c2=O)cc1 (configuration not stated) | 2.73% (inactive) | 
OC1C=C2C3CN(Cc4cc5c(cc43)OCO5)C2CC1O (configuration not stated) | 4.88% (inactive) | 
CCOC(=O)c1cnn(-c2ccccc2)c1NC(=O)c1cc2nc(-c3ccco3)cc(C(F)(F)Cl)n2n1 |  | inactive
C=C1C(=O)OC2C=C(C)CC/C=C(\CO)CC(O)C12 (configuration not stated) |  | inactive
CN1CCN(C2=Nc3ccccc3Nc3ccc(OS(=O)(=O)C(F)(F)F)cc32)CC1 |  | inactive
C=C(C)[C@@H]1CC=C(COC(=O)NC(=O)c2ncn3c(=O)n(C)nnc23)CC1 | -25.4% (inactive) | 
CCC(C)/C=C(C)/C=C/C1=CC2=C(Cl)C(=O)C(C)(OC(C)=O)C(=O)C2(O)C(OC)O1 (configuration not stated) | -1.39% [at 25.7 µM] (inactive) | 
C[C@@H]1CC[C@@]23CC[C@]4(C)[C@@](C=CC5[C@@]6(C)CC[C@H](O)C(C)(C)C6CC[C@]54C)(OC2=O)C3[C@H]1C (some centres not stated) |  | inactive [at 25.7 µM]
O=C(NCCN1CCN(c2cccc3ccc(O)cc23)CC1)c1ccc(F)cc1 |  | inactive

Test system: not listed separately
Experiment: Primary fluorescence-based thiol-reactive (MSTI) qHTS assay for identification of artifact compounds. (AID 1845221); further: nearly all actives have a fitted effect of over 65% in size; further: potency means the concentration at half of the fitted maximal effect;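 on activity change, negative = thiol reactive: thiol-reactive compounds lower the probe fluorescence signal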
Conditions: MSTI thiol-reactivity probe, 1 h; series mostly up to 53.8 µM; activity change, negative = thiol reactive: at the top concentration
In short: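 In PBS pH 7.4 with 2% DMSO, each compound met 4 uM MSTI for one hour at ambient temperature, shielded from light, before fluorescence detection.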

Structure (SMILES) | activity change, negative = thiol reactive | Potency
CC(C)(C)C1CCN(C(=O)n2ncc(C(O)(c3ccccc3)c3ccccc3)n2)CC1 | -13.1% (inactive) | 
COc1cc2c(cc1O)C1(Cc3ccc4c(c3C1O)OCO4)[N+](C)([O-])CC2 (configuration not stated) |  | 5.21 µM (active)
O=S(=O)(NCc1ccccn1)c1ccc(Br)c2ccccc12 | 128% (inactive) | 
CC(C)/C=C1\NC(=O)C(C(C)C)n2c1nc1ccccc1c2=O (configuration not stated) | 55.3% (inactive) | 
CCCOc1ccc(CCc2nc3cc(-c4c(C)noc4C)ccc3n2CCN2CCOCC2)cc1 | -8.43% (inactive) | 
COc1ccc(NC(=O)c2ccc(-c3ccc(-c4nnc(C)o4)cc3C)cc2)cc1N1CCN(C)CC1 | -17.8% (inactive) | 
CN1CCN(c2ccc(OC(F)(F)F)c(Nc3ncc4c(n3)-c3c(c(C(N)=O)nn3CCO)CC4)c2)CC1 | 70.2% (inactive) | 
CC(C)=CCC[C@](C)(O[C@@H]1O[C@H](CO[C@@H]2OC[C@@H](O)[C@H](O)[C@H]2O)[C@@H](O)[C@H](O)[C@H]1O)[C@H]1CC[C@]2(C)[C@@H]1[C@H](O)C[C@@H]1[C@@]3(C)CC[C@H](O[C@@H]4O[C@H](CO)[C@@H](O)[C@H](O)[C@H]4O)C(C)(C)[C@@H]3CC[C@]12C | 51.5% [at 25.6 µM] (inactive) | 
C=C1CC(=O)C2OC2(C)CC2OC(=O)C(=C)C2C(O)C1OC(=O)/C(C)=C\C (configuration not stated) | -17.4% (inactive) | 
Cc1nc(Nc2cnn(C3CCNCC3)c2)nc2c1N(C)C(=O)c1cc3ccccc3cc1N2C | -14.7% (inactive) | 
C/C=C(\C)C(=O)OC1C(C)C2(O)C(C=C(CO)CC3(O)C(=O)C(C)=CC32)C2C(C)(C)C12OC(C)=O (configuration not stated) | -5.17% [at 25.6 µM] (inactive) | 
c1ccc(-c2cnn3cc(-c4ccc(OCCN5CCOCC5)cc4)cnc23)cc1 | 71.3% (inactive) | 
O=C(Nc1ccc(-c2ccc(Cl)c(Cl)c2)cc1)C1=C(O)c2ccccc2S(=O)(=O)N1 | 2.21% (inactive) | 

Reference: PubChem BioAssay (NCATS)
